{"source": "the supplement of paper PMC10849652", "note": "About 7,900 targets were measured; listed, in parts, are those with a hit and a random draw of the rest. About 0.6% of all pairs of compound and target were hits. Unmarked numbers belong to inactive results.", "data": [{"compound": "COc1cc2ncnc(Nc3ccc(F)c(Cl)c3)c2cc1OCCCN1CCOCC1 [gefitinib]", "assay": "log2 fold change, soluble protein after heating vs DMSO (PISA); higher = thermal stabilisation; K562 cells, 10 uM, 30 min; active = over 0.2 and 3.5 SD of the protein, either way, in both replicates (recomputed)", "in_short": "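K562 cells (2×10^6 cells/mL) were treated with 10 μM compound for 30 min, and aliquots were heated for 3 min over 48°C-58°C. Pooled aliquots were extracted in PBS with 0.5% NP-40 at 4°C, and the supernatant after 21,000xg for 90 min was measured by TMTpro 16plex LC-MS/MS with channel sums equalised. Reported thermal stability, relative to control samples and from duplicates, is a log2 fold change.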", "values": [{"target": "GAPVD1 isoform 6 (UniProt Q14C86)", "log2 fold change": -0.013}, {"target": "IDH3A (UniProt P50213)", "log2 fold change": 0.039}, {"target": "GALNT4 (UniProt Q8N4A0)", "log2 fold change": 0.025}, {"target": "HMOX2 (UniProt P30519)", "log2 fold change": 0.006}, {"target": "HIP1R (UniProt O75146)", "log2 fold change": -0.025}, {"target": "GBF1 (UniProt Q92538)", "log2 fold change": -0.012}, {"target": "HSD17B12 (UniProt Q53GQ0)", "sequence (Q53GQ0 whole entry, looked up)": "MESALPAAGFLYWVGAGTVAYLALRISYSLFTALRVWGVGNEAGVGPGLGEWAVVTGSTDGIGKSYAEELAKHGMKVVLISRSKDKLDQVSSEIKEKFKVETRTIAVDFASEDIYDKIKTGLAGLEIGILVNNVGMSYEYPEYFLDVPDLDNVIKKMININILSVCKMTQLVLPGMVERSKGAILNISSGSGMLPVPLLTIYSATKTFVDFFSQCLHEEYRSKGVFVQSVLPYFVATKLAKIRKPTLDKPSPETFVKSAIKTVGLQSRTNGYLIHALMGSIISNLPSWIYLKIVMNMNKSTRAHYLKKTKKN", "log2 fold change": 0.103}, {"target": "GABPA (UniProt Q06546)", "log2 fold change": 0.032}, {"target": "HTATIP2 isoform 3 (UniProt Q9BUP3)", "log2 fold change": 0.066}, {"target": "HDDC2 (UniProt Q7Z4H3)", "log2 fold change": -0.022}, {"target": "HLTF (UniProt Q14527)", "log2 fold change": "0.334 (active)"}, {"target": "GATD1 (UniProt Q8NB37)", "log2 fold change": -0.014}, {"target": "HP1BP3 (UniProt Q5SSJ5)", "sequence (Q5SSJ5 whole entry, looked up)": "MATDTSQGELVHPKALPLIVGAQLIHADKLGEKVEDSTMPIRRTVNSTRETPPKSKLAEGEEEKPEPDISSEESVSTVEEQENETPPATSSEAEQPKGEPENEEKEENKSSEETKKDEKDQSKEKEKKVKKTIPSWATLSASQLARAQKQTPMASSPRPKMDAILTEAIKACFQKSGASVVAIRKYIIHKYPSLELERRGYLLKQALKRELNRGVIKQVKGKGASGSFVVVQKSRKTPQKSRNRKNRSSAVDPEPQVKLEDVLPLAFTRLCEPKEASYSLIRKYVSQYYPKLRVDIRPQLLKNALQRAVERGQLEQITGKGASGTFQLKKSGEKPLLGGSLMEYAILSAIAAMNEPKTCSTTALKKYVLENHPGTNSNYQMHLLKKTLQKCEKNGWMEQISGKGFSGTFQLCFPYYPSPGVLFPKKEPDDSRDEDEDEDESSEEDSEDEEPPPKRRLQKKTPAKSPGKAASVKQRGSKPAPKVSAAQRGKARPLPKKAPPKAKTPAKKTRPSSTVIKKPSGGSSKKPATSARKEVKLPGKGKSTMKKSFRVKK", "log2 fold change": 0.154}, {"target": "GTF3C4 (UniProt Q9UKN8)", "sequence (Q9UKN8 whole entry, looked up)": "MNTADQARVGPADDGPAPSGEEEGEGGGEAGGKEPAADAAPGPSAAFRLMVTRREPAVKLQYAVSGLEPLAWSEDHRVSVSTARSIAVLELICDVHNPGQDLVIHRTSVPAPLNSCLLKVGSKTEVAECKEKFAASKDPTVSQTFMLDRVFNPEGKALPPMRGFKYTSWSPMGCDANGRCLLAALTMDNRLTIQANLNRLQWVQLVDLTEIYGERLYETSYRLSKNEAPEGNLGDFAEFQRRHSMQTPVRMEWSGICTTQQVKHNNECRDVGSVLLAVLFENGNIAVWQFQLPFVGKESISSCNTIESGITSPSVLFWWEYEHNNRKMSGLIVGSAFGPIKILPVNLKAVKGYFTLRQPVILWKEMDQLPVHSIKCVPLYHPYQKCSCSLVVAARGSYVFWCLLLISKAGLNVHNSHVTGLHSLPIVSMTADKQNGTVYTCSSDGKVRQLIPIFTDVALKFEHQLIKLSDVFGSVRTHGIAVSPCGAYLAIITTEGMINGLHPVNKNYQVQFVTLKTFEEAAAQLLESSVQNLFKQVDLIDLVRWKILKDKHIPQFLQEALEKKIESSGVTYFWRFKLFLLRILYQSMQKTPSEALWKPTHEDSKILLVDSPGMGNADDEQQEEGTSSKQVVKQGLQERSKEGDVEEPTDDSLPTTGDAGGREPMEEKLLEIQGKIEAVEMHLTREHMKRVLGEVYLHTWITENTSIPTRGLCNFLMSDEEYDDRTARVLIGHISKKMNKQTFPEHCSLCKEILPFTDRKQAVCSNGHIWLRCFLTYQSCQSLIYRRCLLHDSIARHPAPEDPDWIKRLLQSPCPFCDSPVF", "log2 fold change": 0.058}, {"target": "FUCA1 (UniProt P04066)", "log2 fold change": 0.003}, {"target": "FAM91A1 (UniProt Q658Y4)", "log2 fold change": -0.013}, {"target": "GLRX3 (UniProt O76003)", "sequence (O76003 whole entry, looked up)": "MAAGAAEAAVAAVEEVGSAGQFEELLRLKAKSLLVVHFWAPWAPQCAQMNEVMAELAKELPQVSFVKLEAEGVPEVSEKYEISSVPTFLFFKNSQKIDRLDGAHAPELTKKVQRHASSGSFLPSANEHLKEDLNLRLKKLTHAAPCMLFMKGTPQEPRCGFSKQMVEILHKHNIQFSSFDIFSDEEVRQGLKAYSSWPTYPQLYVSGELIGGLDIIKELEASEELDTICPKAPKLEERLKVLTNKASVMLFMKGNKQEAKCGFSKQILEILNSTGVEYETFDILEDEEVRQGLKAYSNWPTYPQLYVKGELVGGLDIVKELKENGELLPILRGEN", "log2 fold change": -0.009}, {"target": "GAGE12F (UniProt P0CL80)", "log2 fold change": -0.03}, {"target": "HDGFL2 (UniProt Q7Z4V5)", "sequence (Q7Z4V5 whole entry, looked up)": "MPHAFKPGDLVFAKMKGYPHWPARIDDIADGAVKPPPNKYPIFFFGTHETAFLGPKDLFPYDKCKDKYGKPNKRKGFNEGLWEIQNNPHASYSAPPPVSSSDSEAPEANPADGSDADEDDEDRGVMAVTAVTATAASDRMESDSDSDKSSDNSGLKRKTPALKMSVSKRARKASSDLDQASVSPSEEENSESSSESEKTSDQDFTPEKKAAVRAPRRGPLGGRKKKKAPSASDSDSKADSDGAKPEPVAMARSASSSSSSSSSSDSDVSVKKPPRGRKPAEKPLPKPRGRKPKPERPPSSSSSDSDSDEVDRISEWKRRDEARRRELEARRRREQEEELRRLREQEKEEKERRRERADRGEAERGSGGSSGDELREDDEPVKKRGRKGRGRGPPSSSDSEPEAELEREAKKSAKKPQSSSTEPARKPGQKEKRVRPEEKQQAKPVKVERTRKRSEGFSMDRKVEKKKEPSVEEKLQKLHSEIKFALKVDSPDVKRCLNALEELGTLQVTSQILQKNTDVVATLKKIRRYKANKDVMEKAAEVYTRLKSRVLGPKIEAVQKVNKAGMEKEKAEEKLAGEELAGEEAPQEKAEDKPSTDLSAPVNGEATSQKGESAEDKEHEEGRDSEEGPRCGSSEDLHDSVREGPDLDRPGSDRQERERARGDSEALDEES", "log2 fold change": 0.025}, {"target": "GMEB2 (UniProt Q9UKD1)", "sequence (Q9UKD1 whole entry, looked up)": "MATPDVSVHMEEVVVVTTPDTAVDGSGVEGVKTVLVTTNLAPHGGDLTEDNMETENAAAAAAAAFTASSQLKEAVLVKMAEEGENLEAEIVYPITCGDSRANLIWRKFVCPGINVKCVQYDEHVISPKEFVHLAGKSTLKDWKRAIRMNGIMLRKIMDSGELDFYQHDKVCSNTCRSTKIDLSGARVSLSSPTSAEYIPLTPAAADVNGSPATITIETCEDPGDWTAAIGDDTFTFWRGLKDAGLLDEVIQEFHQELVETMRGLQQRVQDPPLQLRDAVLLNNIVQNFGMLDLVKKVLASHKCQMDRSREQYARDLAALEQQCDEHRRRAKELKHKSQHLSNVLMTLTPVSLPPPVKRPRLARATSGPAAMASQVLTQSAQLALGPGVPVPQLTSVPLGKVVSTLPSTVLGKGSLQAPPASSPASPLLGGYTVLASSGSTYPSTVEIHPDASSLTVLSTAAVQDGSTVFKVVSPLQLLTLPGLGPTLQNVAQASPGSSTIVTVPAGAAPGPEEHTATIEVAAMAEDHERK", "log2 fold change": 0.038}, {"target": "GLYR1 (UniProt Q49A26)", "log2 fold change": 0.113}, {"target": "FNTA (UniProt P49354)", "log2 fold change": 0.056}, {"target": "IFI30 (UniProt P13284)", "log2 fold change": -0.035}, {"target": "GABARAPL2 (UniProt P60520)", "log2 fold change": -0.014}, {"target": "HIKESHI (UniProt Q53FT3)", "sequence (Q53FT3 whole entry, looked up)": "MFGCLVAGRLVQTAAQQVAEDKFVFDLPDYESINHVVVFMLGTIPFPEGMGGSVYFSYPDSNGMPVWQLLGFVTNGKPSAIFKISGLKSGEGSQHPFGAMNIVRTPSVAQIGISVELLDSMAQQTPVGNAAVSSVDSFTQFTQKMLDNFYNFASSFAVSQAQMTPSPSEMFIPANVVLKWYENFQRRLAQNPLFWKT", "log2 fold change": 0.011}, {"target": "GSTM4 (UniProt Q03013)", "sequence (Q03013 whole entry, looked up)": "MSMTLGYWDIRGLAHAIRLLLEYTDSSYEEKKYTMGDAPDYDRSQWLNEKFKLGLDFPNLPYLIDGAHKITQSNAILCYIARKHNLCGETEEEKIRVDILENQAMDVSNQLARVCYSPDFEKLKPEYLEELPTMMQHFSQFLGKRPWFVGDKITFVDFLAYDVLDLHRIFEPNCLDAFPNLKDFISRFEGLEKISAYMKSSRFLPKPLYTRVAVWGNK", "log2 fold change": -0.056}, {"target": "FIS1 (UniProt Q9Y3D6)", "log2 fold change": -0.025}, {"target": "IDI1 isoform 2 (UniProt Q13907)", "sequence (Q13907 whole entry, looked up)": "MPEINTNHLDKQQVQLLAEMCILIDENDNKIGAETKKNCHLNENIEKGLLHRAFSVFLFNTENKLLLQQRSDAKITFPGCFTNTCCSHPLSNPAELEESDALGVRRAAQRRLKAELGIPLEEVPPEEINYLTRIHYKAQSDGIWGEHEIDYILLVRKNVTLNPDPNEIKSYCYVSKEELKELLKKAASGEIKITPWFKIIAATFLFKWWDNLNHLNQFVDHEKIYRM", "log2 fold change": 0.024}, {"target": "HNRNPH1 (UniProt P31943)", "sequence (P31943 whole entry, looked up)": "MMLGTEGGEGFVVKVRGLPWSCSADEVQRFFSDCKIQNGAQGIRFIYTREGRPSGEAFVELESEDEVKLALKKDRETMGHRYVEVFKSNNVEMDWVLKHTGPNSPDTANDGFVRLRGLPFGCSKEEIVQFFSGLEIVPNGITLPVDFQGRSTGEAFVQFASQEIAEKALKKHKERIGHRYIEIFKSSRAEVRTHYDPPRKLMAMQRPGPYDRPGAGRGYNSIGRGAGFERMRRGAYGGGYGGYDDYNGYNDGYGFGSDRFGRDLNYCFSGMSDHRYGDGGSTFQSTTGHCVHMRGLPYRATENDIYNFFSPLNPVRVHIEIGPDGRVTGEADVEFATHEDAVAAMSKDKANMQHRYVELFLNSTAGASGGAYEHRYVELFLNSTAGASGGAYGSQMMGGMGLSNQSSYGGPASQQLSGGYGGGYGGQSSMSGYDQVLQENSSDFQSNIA", "log2 fold change": -0.015}, {"target": "HIST2H3A (UniProt Q71DI3)", "log2 fold change": 0.061}, {"target": "FHOD1 (UniProt Q9Y613)", "log2 fold change": -0.005}, {"target": "GLUD1 (UniProt P00367)", "log2 fold change": 0.076}, {"target": "FBXO7 (UniProt Q9Y3I1)", "sequence (Q9Y3I1 whole entry, looked up)": "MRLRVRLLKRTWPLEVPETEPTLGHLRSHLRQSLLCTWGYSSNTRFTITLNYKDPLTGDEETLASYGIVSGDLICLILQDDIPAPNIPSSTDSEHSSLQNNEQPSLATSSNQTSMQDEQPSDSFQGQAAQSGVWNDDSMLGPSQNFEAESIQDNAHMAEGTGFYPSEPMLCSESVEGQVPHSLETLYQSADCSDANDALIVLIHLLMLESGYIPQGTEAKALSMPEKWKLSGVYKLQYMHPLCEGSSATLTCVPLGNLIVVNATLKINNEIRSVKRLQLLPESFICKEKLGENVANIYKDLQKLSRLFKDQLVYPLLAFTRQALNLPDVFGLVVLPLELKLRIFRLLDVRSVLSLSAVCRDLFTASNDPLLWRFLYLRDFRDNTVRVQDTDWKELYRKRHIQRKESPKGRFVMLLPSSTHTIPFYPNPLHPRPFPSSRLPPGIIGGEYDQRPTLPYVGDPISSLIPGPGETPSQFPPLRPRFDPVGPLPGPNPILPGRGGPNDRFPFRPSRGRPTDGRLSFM", "log2 fold change": -0.023}, {"target": "HIC2 (UniProt Q96JB3)", "log2 fold change": -0.073}, {"target": "FUBP3 (UniProt Q96I24)", "log2 fold change": -0.049}]}]}
